Sampled rows, rich in hits. Any-hit rate of the full collection: about 1.6%.
KCNQ2 pot: potentiators of rat KCNQ2 potassium channel | Potassium voltage-gated channel subfamily KQT member 2 (Rattus norvegicus), O88943 | CHO-K1 KCNQ2, FluxOR thallium flux fluorescence; hits give high values | B-score at 10 µM | 310,000 compounds, 0.54% hits;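 active = fluorescence ratio B-score at least 3 SD of library B-scores, with initial fluorescence B-score within 3 of them, cut at about 5.3 in these data; same plate scores as AID 2156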;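 also: B-score of peak minus minimum over baseline fluorescence ratio after K+ and Tl+ stimulus; positive B-score means potentiation of KCNQ2 with more thallium influx and brighter signal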
KCNQ2 inh: rat KCNQ2 potassium channel inhibitors, primary screen, cell-based, CHO-K1, FluxOR thallium flux, B-score | Potassium voltage-gated channel subfamily KQT member 2 (Rattus norvegicus), O88943 | 20 min; hits give low values | B-score at 10 µM | 310,000 compounds, 1.1% hits | AID 2156, 2009;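 active = fluorescence ratio B-score at most minus 3 library SDs, with starting brightness B-score within 2 library SDs, cut at about -5.5 in these data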
Kir21 conf inh: mouse Kir2.1 channel blockers, retest, confirmation, cell-based, FluxOR thallium flux, duplicate | Kir2.1-expressing cells, FluxOR thallium flux fluorescence; hits give low values | shares compounds with KCNQ2 pot | Tl flux remaining, % of negative control (hits give low values), % at 10 µM | 2,300 compounds, 41% hits | AID 2032, 2009;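 active = Primary-screen hit whose thallium flux fell at least 3 control SD below untreated wells in both duplicates, with normal baseline fluorescence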;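 also: 0% = blank wells without stimulus and 100% = stimulated no-compound controls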
HEK293 ctr: counter-screen for Kir2.1 inhibitors: effect in parental HEK293 cells | shares compounds with KCNQ2 pot | FluxOR thallium flux fluorescence; 0% = unstimulated blank wells | FluxOR signal as % of negative control (100 = no effect), % at 10 µM | 2,300 compounds, 19% hits;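 active = dye signal at least 3 control SD above or below untreated wells in both duplicates, raw fluorescence within 3, either direction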;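 also: percent is based on the flux ratio of peak minus minimum fluorescence over baseline F0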
CHO-K1 Tl ctr: nonspecific thallium flux increase in parental CHO-K1, confirmation, counter-screen for KCNQ2 potentiator project, cell-based, FluxOR thallium flux, duplicate; activity increase over 3SD of controls, % at 10 µM; shares compounds with KCNQ2 pot; parental CHO-K1 cells, FluxOR thallium flux fluorescence; zero = vehicle mean+3SD, 100% = vehicle-minus-blank window; AID 2282, 2010; 1,200 compounds, 43% hits;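 active = signal rise of at least 3 SD above the untreated control mean, in both duplicate wells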;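 also: counter screen of KCNQ2 potentiator hits so any rise reflects channel-independent effects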
KCNQ1 pot spec: human KCNQ1 channel potentiation off-target, confirmation, selectivity assay for KCNQ2 potentiator project, cell-based, CHO, FluxOR thallium flux | shares compounds with KCNQ2 pot | CHO KCNQ1 stable, FluxOR thallium flux fluorescence; beyond 3SD, as % of vehicle-control signal | activation over 3SD threshold, % at 10 µM | 1,200 compounds, 28% hits;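 active = fluorescence ratio rise of at least 3 SD of vehicle wells above their mean, in both replicate wells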;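 also: 0% = vehicle mean plus 3 SD and 100% = vehicle minus unstimulated blank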
KCNQ2 pot confirm: rat KCNQ2 channel potentiators, confirmation, cell-based, CHO, FluxOR thallium flux, duplicate; shares compounds with KCNQ2 pot; CHO-KCNQ2 cells, FluxOR thallium flux fluorescence; potentiation, less the hit threshold, % at 10 µM; 1,200 compounds, 68% hits;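 active = fluorescence ratio rising 3 SD or more over the vehicle control mean in both replicates, plus primary screen hit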;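 also: peak minus minimum thallium fluorescence divided by baseline after K/Tl stimulus; 0% = vehicle mean plus 3 SD and 100% = vehicle minus unstimulated blank difference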
Kir21 spec: mouse Kir2.1 channel activation off-target, confirmation, selectivity assay for KCNQ2 potentiator project, cell-based, HEK293, FluxOR thallium flux. shares compounds with KCNQ2 pot. HEK293 Kir2.1, FluxOR thallium flux fluorescence. activity over 3SD threshold, % at 10 µM. 1,200 compounds, 2% hits. AID 2345, 2010;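 active = fluorescence ratio rise of at least 3 SD above the vehicle-control mean, seen in both replicates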;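 also: 0% = vehicle mean plus 3 SD and 100% = vehicle minus no-stimulus blank window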
KCNQ2 W236L MoA: potentiators of retigabine-insensitive KCNQ2 W236L, mechanism study for KCNQ2 potentiator project, cell-based, rat KCNQ2 W236L, CHO, automated patch clamp | shares compounds with KCNQ2 pot | automated patch clamp current | current increase over 3SD of negative controls (%), hits give high values, % at 25 µM | 940 compounds, 10% hits | AID 2558, 2010;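 active = current increase at least 3 SD of the untreated controls above them in both duplicate recordings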
Target sequence (O88943 whole entry W236L, looked up): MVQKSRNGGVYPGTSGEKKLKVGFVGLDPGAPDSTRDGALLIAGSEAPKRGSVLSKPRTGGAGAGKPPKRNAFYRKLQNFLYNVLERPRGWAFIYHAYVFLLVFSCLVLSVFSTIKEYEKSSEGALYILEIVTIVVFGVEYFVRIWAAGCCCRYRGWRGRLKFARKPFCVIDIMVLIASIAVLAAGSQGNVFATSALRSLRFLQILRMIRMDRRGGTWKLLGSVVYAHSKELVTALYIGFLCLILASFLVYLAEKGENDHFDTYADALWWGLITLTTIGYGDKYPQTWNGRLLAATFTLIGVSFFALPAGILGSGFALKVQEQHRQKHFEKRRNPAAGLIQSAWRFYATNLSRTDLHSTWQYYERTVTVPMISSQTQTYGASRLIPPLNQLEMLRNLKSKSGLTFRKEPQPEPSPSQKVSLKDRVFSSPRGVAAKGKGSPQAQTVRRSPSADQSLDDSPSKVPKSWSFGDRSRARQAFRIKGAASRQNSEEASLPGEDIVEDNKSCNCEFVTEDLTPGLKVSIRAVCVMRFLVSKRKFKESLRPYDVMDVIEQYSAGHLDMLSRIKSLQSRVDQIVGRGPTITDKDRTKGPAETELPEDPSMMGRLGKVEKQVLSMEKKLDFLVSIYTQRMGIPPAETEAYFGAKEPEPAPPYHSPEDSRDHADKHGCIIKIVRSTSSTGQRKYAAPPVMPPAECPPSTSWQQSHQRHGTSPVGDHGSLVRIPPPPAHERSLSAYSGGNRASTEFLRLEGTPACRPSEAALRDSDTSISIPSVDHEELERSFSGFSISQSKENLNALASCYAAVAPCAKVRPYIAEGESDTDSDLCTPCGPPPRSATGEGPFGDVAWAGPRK
Numbers without * were called inactive.

For COc1ccccc1NC(=O)CCc1nnc2ccc(N3CCC4(CC3)OCCO4)nn12 the results were KCNQ2 pot 1.33 and KCNQ2 inh inactive.
For Cc1cc(N2CCOCC2)nc(NCc2ccccc2)n1 the results were KCNQ2 pot 2.14 and KCNQ2 inh inactive.
Screening O=C(O)c1ccc(S(=O)(=O)c2ccc3c(c2)C(=O)N(c2ccc(O)cc2)C3=O)cc1 returned KCNQ2 pot 1.82 and KCNQ2 inh inactive.
Screening Cc1ccc(OC(=O)C(C)c2cccc(C(=O)c3ccccc3)c2)cc1 (stereo not drawn) returned KCNQ2 inh inactive.
For N#Cc1ccccc1/C=N/Nc1nc(-c2ccccc2)c2cc(Cl)ccc2n1 the results were KCNQ2 pot 0.05 and KCNQ2 inh inactive.
Screening Cc1cc(O)c(C(C[N+](=O)[O-])c2ccc(Cl)cc2)c(=O)o1 (stereo not drawn) returned KCNQ2 inh inactive.
Screening CCC(=O)N(Cc1ccc(S(N)(=O)=O)cc1)C1CC(=O)N(c2ccccc2)C1=O (stereo not drawn) returned KCNQ2 pot 0.33 and KCNQ2 inh inactive.
For Cc1cc(NC(=O)CSCC(=O)OC(C)C(=O)c2cc(C)c(C)cc2C)no1 (stereo not drawn) the results were KCNQ2 inh inactive, Kir21 conf inh 68.5%* and HEK293 ctr inactive.
`CCc1ccc(C(=O)C(C)OC(=O)CNS(=O)(=O)c2ccc(C)cc2)cc1` (stereo not drawn) gave KCNQ2 inh inactive.
`COc1ccc(/C=C2/SC(=S)N(NS(=O)(=O)c3ccccc3)C2=O)cc1` gave KCNQ2 pot 3.49 and KCNQ2 inh inactive.
Screening CCc1ccc(C(C)NC(=O)c2cccs2)cc1 (stereo not drawn) returned KCNQ2 pot 5.29*, KCNQ2 inh inactive, Kir21 conf inh inactive, HEK293 ctr inactive, CHO-K1 Tl ctr -18.5, KCNQ1 pot spec 46.0*, KCNQ2 pot confirm -1.5, Kir21 spec -33.3 and KCNQ2 W236L MoA inactive.
CCN1CCN(CCNC(=O)c2ccc(/C=C3/Sc4ccccc4N(Cc4cccc(Cl)c4)C3=O)cc2)CC1 was read as KCNQ2 inh inactive.
`O=C(Nc1cccc(O)c1)c1cc(S(=O)(=O)N2CCCC2)ccc1Cl` gave KCNQ2 pot 5.31*, KCNQ2 inh inactive, Kir21 conf inh inactive, HEK293 ctr inactive, CHO-K1 Tl ctr 39.5*, KCNQ1 pot spec -6.7, KCNQ2 pot confirm -11.8 and Kir21 spec -27.2.
For COCCNC(=O)Cn1cnc2sc(C)c(S(=O)(=O)N3CCC(C)CC3)c2c1=O the results were KCNQ2 inh inactive.
`O=C(O)c1ccccc1NC(c1ccccc1)c1ccc(Cl)cc1` (stereo not drawn) gave KCNQ2 pot 5.92*, KCNQ2 inh inactive, Kir21 conf inh inactive, HEK293 ctr inactive, CHO-K1 Tl ctr -11.2, KCNQ1 pot spec 16.3*, KCNQ2 pot confirm -6.8 and Kir21 spec -42.5.
For CN(CC(O)COc1ccc(OCC(O)CN(C)C2CCCCC2)cc1)C1CCCCC1 (stereo not drawn) the results were KCNQ2 pot 0.08 and KCNQ2 inh inactive.
`O=C(CSc1nc(-c2ccco2)cc(C(F)(F)F)n1)N1CCN(Cc2ccccc2)CC1` gave KCNQ2 pot 23.5*, KCNQ2 inh inactive, Kir21 conf inh inactive, HEK293 ctr inactive, CHO-K1 Tl ctr 81.1*, KCNQ1 pot spec -3.2, KCNQ2 pot confirm 41.9*, Kir21 spec -46.8 and KCNQ2 W236L MoA inactive.
For CNC[C@@H](CC1CCCCC1)NC[C@H](CC(C)C)NCCc1cccc(C(F)(F)F)c1 the results were KCNQ2 inh inactive, Kir21 conf inh 27.5%* and HEK293 ctr inactive.
`COC(=O)c1cc(CSC(=N)N)ccc1OCCC(C)C` gave KCNQ2 pot 0.96, KCNQ2 inh inactive, Kir21 conf inh 29.0%* and HEK293 ctr inactive.
For CCOC(=O)CN(C)Cc1cn(C)nc1-c1ccc(Oc2ccccc2)cc1 the results were KCNQ2 inh inactive.
COc1ccc(-c2cc(C(=O)N3CCCC3)c3ccccc3n2)cc1 was read as KCNQ2 inh inactive.
For CN(C)c1ccc(C(=O)Nc2nc3c(s2)CCCC3)cc1 the results were KCNQ2 inh inactive.
Screening CCOc1ccc(C(=O)NC(C(=O)NCc2ccccc2OC)C(C)C)cc1 (stereo not drawn) returned KCNQ2 inh inactive.
CCCCn1c(-c2csc(C(C)C)c2)n[nH]c1=S was read as KCNQ2 pot 8.14*, KCNQ2 inh inactive, CHO-K1 Tl ctr -1.7, KCNQ1 pot spec 21.8*, KCNQ2 pot confirm 3.4*, Kir21 spec -55.2 and KCNQ2 W236L MoA 39.7%*.
`Cc1ccc(CN2CCC(n3nccc3NC(=O)c3ccccc3C)CC2)o1` gave KCNQ2 pot 1.67 and KCNQ2 inh inactive.
For O=C1C2ON(c3ccccc3)C(c3cccnc3)C2C(=O)N1Cc1ccccc1 (stereo not drawn) the results were KCNQ2 inh inactive.
For COc1ccc(-c2csc(NC(=S)NC(=O)c3ccco3)n2)cc1Br the results were KCNQ2 pot 5.68*, KCNQ2 inh inactive, Kir21 conf inh inactive, HEK293 ctr inactive, CHO-K1 Tl ctr 29.7*, KCNQ1 pot spec 22.1*, KCNQ2 pot confirm -10.1 and Kir21 spec -31.3.
Cc1c(CCC(=O)NCCCn2ccnc2)c(=O)oc2cc3oc4c(c3cc12)CCCC4 was read as KCNQ2 inh inactive.
